Measured values as given in the supplement of paper PMC12669032.
A number with no mark means an inactive call.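 How the source made its calls: active = AUC reduced over 20% with Padj below 0.05 in at least 2 of 3 replicates; inactive = otherwise.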

Key:
Assay in all cases: growth AUC relative to DMSO control (median of replicates) (fraction); higher = more growth (less inhibition), active = hit call of the paper
Details in all cases: 20 µM; 24 h
Akkermansia muciniphila = system: Akkermansia muciniphila
In short: (§1)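 In round-bottom 96-well plates sealed with pierced gas-permeable seals, gut bacterial monocultures in mGAM were grown anaerobically at 37 °C from OD600 0.05 with 20 µM compound (1% DMSO). OD600 readings were taken hourly for 24 h, and the minimum OD was set to 0. Area under the growth curve was then normalised to the plate median of solvent-only wells, or to row and column medians on the industrial chemical plate. The value given is the median of three biological replicates grown on separate days.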

Bacteroides caccae = system: Bacteroides caccae
In short: as §1

Bacteroides clarus = system: Bacteroides clarus
In short: as §1

Bacteroides dorei = system: Bacteroides dorei
In short: as §1

Bacteroides stercoris = system: Bacteroides stercoris
In short: as §1

[1] = system: Bacteroides thetaiotaomicron
In short: as §1

Bacteroides uniformis = system: Bacteroides uniformis
In short: as §1

[2] = system: Bifidobacterium longum subsp. longum
In short: as §1

Clostridium difficile = system: Clostridium difficile
In short: as §1

Collinsella aerofaciens = system: Collinsella aerofaciens
In short: as §1

Coprococcus comes = system: Coprococcus comes
In short: as §1

Escherichia coli ED1a = system: Escherichia coli ED1a
In short: as §1

Escherichia coli IAI1 = system: Escherichia coli IAI1
In short: as §1

Eubacterium rectale = system: Eubacterium rectale
In short: as §1

[3] = system: Fusobacterium nucleatum subsp. animalis
In short: as §1

Lactobacillus gasseri = system: Lactobacillus gasseri
In short: as §1

Lactobacillus paracasei = system: Lactobacillus paracasei
In short: as §1

Odoribacter splanchnicus = system: Odoribacter splanchnicus
In short: as §1

[4] = system: Parabacteroides distasonis
In short: as §1

Parabacteroides merdae = system: Parabacteroides merdae
In short: as §1

SMILES	growth AUC (Akkermansia muciniphila)	growth AUC (Bacteroides caccae)	growth AUC (Bacteroides clarus)	growth AUC (Bacteroides dorei)	growth AUC (Bacteroides stercoris)	growth AUC [1]	growth AUC (Bacteroides uniformis)	growth AUC [2]	growth AUC (Clostridium difficile)	growth AUC (Collinsella aerofaciens)	growth AUC (Coprococcus comes)	growth AUC (Escherichia coli ED1a)	growth AUC (Escherichia coli IAI1)	growth AUC (Eubacterium rectale)	growth AUC [3]	growth AUC (Lactobacillus gasseri)	growth AUC (Lactobacillus paracasei)	growth AUC (Odoribacter splanchnicus)	growth AUC [4]	growth AUC (Parabacteroides merdae)
CC(C)c1ccccc1	0.937	1.02	1.01	1.02	1.02	0.999	0.999	0.947	1.02	1.02	0.983	0.987	0.999	0.968	0.92	1.17	0.996	0.999	1.04	1.02
CN(C)C(=O)SCCCCOc1ccccc1	0.993	0.957	0.967	0.99	0.915	0.973	0.992	0.984	0.983	0.993	0.968	0.98	0.962	1.12	0.958	1.01	0.975	0.981	0.938	0.961
CC(C)C(O)(c1ccc(OC(F)(F)F)cc1)c1cncnc1 (stereo not given)	0.853	1	0.938	0.991	1.22	0.939	0.972	1.03	0.985	1.03	1.01	0.981	0.961	0.994	0.926	1.05	1.02	0.938	0.959	0.588 (active)
c1ccc(Nc2ccccc2)cc1	0.883	1.01	0.94	1.03	0.951	1	0.981	0.953	0.999	1.01	0.97	0.986	1.01	0.9	0.988	1.1	0.878	1.03	1.02	0.983
O=C=NC1CCC(CC2CCC(N=C=O)CC2)CC1 (stereo not given)	1.05	0.986	1.03	0.939	1.03	0.995	0.996	1.05	1.01	1.02	1.08	1.02	1.03	0.973	1.05	0.921	1.12	1.06	1	1.02
CN(C(=O)NC(C)(C)c1ccccc1)c1ccccc1	0.911	1.04	0.999	0.988	0.824	1.01	1.03	0.916	1.04	0.969	1.01	1.01	0.974	0.981	0.909	1.01	0.951	1.1	0.952	1
CC1COc2ccccc2N1C(=O)C(Cl)Cl (stereo not given)	0.721	0.953	0.958	0.876	0.945	0.903	0.985	1.03	0.875	0.89	0.887	0.985	0.973	0.989	0.688	0.903	1.11	0.979	0.931	0.95
CN(C)C(=O)NC1CCCCCCC1	0.984	1.01	1.01	0.996	1.09	0.99	0.972	1.01	1.03	1.01	1.03	0.999	0.998	1.06	1.04	1.04	0.978	0.948	1.02	1.01
